Our source for the Potency and activity change, negative = cytotoxic values is PubChem BioAssay (NCATS).

A short description of experiment [1]: qHTS of pediatric cancer cell lines to identify multiple opportunities for drug repurposing: Primary screen for BT-37 cells (AID 1347094).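 As to activity change, negative = cytotoxic: series mostly up to about 57 µM; plate controls were DMSO for no effect and bortezomib for full effect.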 The gist of the method: (§1)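 ATP-based luminescence (CellTiter-Glo) quantifies viability after a 48-hour exposure. Compounds are dosed across 8 or 11 final concentrations; DMSO and 2.3 µM bortezomib serve as controls.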
(In general: Quantitative high-throughput screening tests each substance at several concentrations.)

Experiment [2] in a line: qHTS of pediatric cancer cell lines to identify multiple opportunities for drug repurposing: Primary screen for NB-EBc1 cells (AID 1347095).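 As to activity change, negative = cytotoxic: plate controls were DMSO neutral control for no effect and bortezomib for full effect.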 The gist of the method:
as §1

The nature of experiment [3]: qHTS of pediatric cancer cell lines to identify multiple opportunities for drug repurposing: Primary screen for NB1643 cells (AID 1347099). Also: nearly all actives have a fitted effect of over 50% in size.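 As to activity change, negative = cytotoxic: plate controls were DMSO neutral control for no effect and bortezomib positive control for full effect.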 The gist of the method: as §1
Experiment [4] is described as follows: qHTS of pediatric cancer cell lines to identify multiple opportunities for drug repurposing: Primary screen for LAN-5 cells (AID 1347100).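 As to activity change, negative = cytotoxic: plate controls were DMSO neutral control for no effect and bortezomib positive control for full effect.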 The gist of the method: (§2)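 Cells (500-1,000/well) in growth media were settled 5 h at 37 degrees C, then given compounds for 48 h. Viability was read as CellTiter-Glo luminescence. Primary runs used MIPE at 11 points (0.78 nM-46 µM) and NPC at 8 points (0.59 nM-46 µM); follow-ups used 11 points.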

A short description of experiment [5]: qHTS of pediatric cancer cell lines to identify multiple opportunities for drug repurposing: Primary screen for BT-12 cells (AID 1347101). Also: nearly all actives have a fitted effect of over 25% in size.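 As to activity change, negative = cytotoxic: plate controls were DMSO for no effect and bortezomib positive control for full effect.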 The gist of the method: (§3)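 Cells (500-1,000/well) rested 5 h, then received compounds for 48 h; metabolically active cells were measured by CellTiter-Glo luminescence. Final concentrations spanned up to 46 µM (MIPE, 11-point) or 0.59 nM-46 µM (NPC, 8-point) in primary screens, 11-point in follow-ups.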

Experiment [6] can be described thus: qHTS of pediatric cancer cell lines to identify multiple opportunities for drug repurposing: Primary screen for A673 cells (AID 1347092). Also: nearly all actives have a fitted effect of over 45% in size. As to activity change, negative = cytotoxic: % is scaled to controls: 0 for no effect and ±100 for the full control effect. The gist of the method: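 Titration-based qHTS on A673 cells: MIPE compounds spanned 11 points (0.78 nM to 46 µM final), NPC compounds 8 points (0.59 nM to 46 µM final). Viability after 48 h was measured by ATP luminescence.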

Experiment [7] can be described thus: qHTS of pediatric cancer cell lines to identify multiple opportunities for drug repurposing: Primary screen for U-2 OS cells (AID 1347096). Also: nearly all actives have a fitted effect of over 50% in size.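 As to activity change, negative = cytotoxic: plate controls were DMSO wells for no effect and bortezomib positive control wells for full effect.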 The gist of the method: as §2
Experiment [8] is described as follows: qHTS of pediatric cancer cell lines to identify multiple opportunities for drug repurposing: Primary screen for SK-N-SH cells (AID 1347098). Also: nearly all actives have a fitted effect of over 65% in size.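 As to activity change, negative = cytotoxic: DMSO served as neutral control and bortezomib at 2.3 µM as positive control; % is scaled to controls: 0 for no effect and ±100 for the full control effect.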 The gist of the method: as §3
The nature of experiment [9]: qHTS of pediatric cancer cell lines to identify multiple opportunities for drug repurposing: Primary screen for Saos-2 cells (AID 1347097). Also: nearly all actives have a fitted effect of over 40% in size. As to activity change, negative = cytotoxic: % is scaled to controls: 0 for no effect and ±100 for the full control effect. The gist of the method:
as §1

Experiment [10] in a line: qHTS of pediatric cancer cell lines to identify multiple opportunities for drug repurposing: Primary screen for SK-N-MC cells (AID 1347093).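 As to activity change, negative = cytotoxic: series mostly up to about 46 µM; plate controls were DMSO neutral control for no effect and bortezomib for full effect.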 The gist of the method: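 Metabolically active cells were quantified by ATP-dependent luminescence (CellTiter-Glo, 15 min at room temperature) following 48 h treatment. Cells had been plated at 500-1,000 per well and settled for 5 h beforehand.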

Structures are written as SMILES. Records with an inconclusive call do not appear. A number with no mark means an inactive call. The source made the active and inactive calls. Calls follow the shape of the dose curve; as a rule, active = well fitted curve in the direction sought with a large enough effect; inconclusive = small, poorly fitted or top-dose-only effect, or another doubt; inactive = no such curve, though single readings can be large; an effect the other way counts as inactive or inconclusive.
Potency is read from the fitted curve at half-maximal effect.

For the molecule `CNCC(O)c1ccc(O)c(O)c1` (stereo not drawn), the Potency entry in experiment [1], in [2], in experiment [3], in experiment [4] and in experiment [5] was “inactive” throughout.

For the molecule `CC(=O)OCC(=O)[C@@]1(O)CC[C@H]2[C@@H]3CCC4=CC(=O)CC[C@]4(C)[C@H]3C(=O)C[C@@]21C`, the Potency entry in experiment [6], in experiment [1], in experiment [2], in experiment [7], in [8] and in experiment [4] was “inactive” in each case. For the same molecule, the Potency result in experiment [5] was “inactive”.

With `Nc1ncnc2c1ncn2[C@@H]1O[C@H](CO)[C@@H](O)[C@H]1O`, the Potency result in experiment [1], in experiment [2], in experiment [7], in experiment [9], in [8] and in experiment [3] was “inactive” each time. The Potency entry in experiment [4] and in [5] was “inactive” each time.

`O=C1Nc2ccc(Cl)cc2[C@@](C#CC2CC2)(C(F)(F)F)O1`: the Potency entry in experiment [7] and in experiment [4] was “inactive” in each case.

On to `CCN(CC)CCNC(=O)c1cc(Cl)c(N)cc1OC`, for which the Potency entry in experiment [6], in experiment [1], in [2], in experiment [8], in experiment [3] and in [4] was “inactive” throughout. For the same molecule, the Potency entry in experiment [5] was “inactive”.

For `O=C(CCCN1CCN(c2ccccn2)CC1)c1ccc(F)cc1`, the Potency entry in experiment [1], in experiment [2], in [8], in experiment [3] and in experiment [4] was “inactive” throughout.

Consider `O=c1[nH]c(=O)c2[nH]c(=O)[nH]c2[nH]1`, for which the activity change, negative = cytotoxic was -14.8% [at 9.22 µM] in [6]; 0.299% [at 11.5 µM] in [1]; -4.54% [at 9.22 µM] in experiment [2]; -0.365% [at 9.22 µM] in experiment [7]; 13.8% [at 11.4 µM] in experiment [8]; -5.19% [at 9.22 µM] in experiment [3]. For the same molecule, the activity change, negative = cytotoxic in experiment [4] is 19.2% [at 9.22 µM]; in experiment [5], 3.54% [at 11.5 µM].

With `CC(C)c1c(C(=O)Nc2ccccc2)c(-c2ccccc2)c(-c2ccc(F)cc2)n1CC[C@@H](O)C[C@@H](O)CC(=O)O`, the Potency is 21.1 µM (active) in experiment [6]; 24.6 µM (active) in [1]; 21.1 µM (active) in experiment [7]; 0.841 µM (active) in [9]; 12.2 µM (active) in [8]; 1.23 µM (active) in [5]. In addition, in [4], the Potency entry is “inactive”.

With `CSc1ccc2c(c1)N(CCC1CCCCN1C)c1ccccc1S2` (stereo not drawn), the Potency in experiment [6] was 21.1 µM (active); in experiment [9], 23.7 µM (active); in [5], 24.6 µM (active). The Potency entry in experiment [2] was “inactive”.

For `CCOc1nc2cccc(C(=O)O)c2n1Cc1ccc(-c2ccccc2-c2nn[nH]n2)cc1`, the Potency entry in experiment [6], in [1], in [2], in [9], in experiment [8] and in experiment [3] was “inactive” in each case. In addition, the Potency entry in experiment [4] and in experiment [5] was “inactive” each time.

Consider `CC(CN(C)C)CN1c2ccccc2CCc2ccccc21` (stereo not drawn), for which the Potency result in experiment [10], in experiment [2], in experiment [7], in experiment [3] and in [4] was “inactive” throughout.

In the case of `CN(C)CCCN1c2ccccc2Sc2ccc(Cl)cc21`, the Potency in experiment [6] was 21.1 µM (active); in [8] it was 6.12 µM (active). Further, the Potency entry in [7] is “inactive”.

Consider `CCN(CC)CCSC(=O)C(c1ccccc1)c1ccccc1`, for which the Potency in experiment [6] is 21.1 µM (active); in experiment [2], 23.7 µM (active); in experiment [3], 23.7 µM (active). Also, the Potency entry in experiment [1], in experiment [7], in experiment [8] and in experiment [5] was “inactive” in each case.

For `COc1ccc2c(c1)C(=O)N(CCc1ccc(S(=O)(=O)NC(=O)NC3CCCCC3)cc1)C(=O)C2(C)C`, the Potency result in experiment [6], in experiment [2], in [9], in experiment [8], in experiment [3] and in experiment [4] was “inactive” in each case. Moreover, the Potency result in [5] is “inactive”.

For the molecule `COCCOC(=O)C1=C(C)NC(C)=C(C(=O)OC/C=C/c2ccccc2)C1c1cccc([N+](=O)[O-])c1` (stereo not drawn), in [3], the Potency result was “inactive”.

Regarding `Cc1c(O)cccc1C(=O)N[C@@H](CSc1ccccc1)[C@H](O)CN1C[C@H]2CCCC[C@H]2C[C@H]1C(=O)NC(C)(C)C`, the Potency was 26.6 µM (active) in experiment [10], 21.1 µM (active) in experiment [7] and 26.6 µM (active) in [9].

`CSc1ccc2c(c1)C(N1CCN(C)CC1)Cc1ccccc1S2` (stereo not drawn): the Potency result in experiment [2], in [7] and in experiment [3] was “inactive” each time. Besides, in experiment [8], the Potency is 27.3 µM (active).

With `COC(=O)C1=C(C)NC(C)=C(C(=O)OC)C1c1ccccc1[N+](=O)[O-]`, the Potency result in experiment [6], in [9], in experiment [3], in experiment [4] and in experiment [5] was “inactive” each time. Moreover, the Potency in experiment [8] is 21.7 µM (active).

Take `CN(C)CCN(Cc1ccccc1)c1ccccn1`: the Potency result in [6], in experiment [1], in [2], in [7], in experiment [8] and in experiment [3] was “inactive” throughout. In addition, the Potency result in [4] and in [5] was “inactive” in each case.

With `Oc1ccc(C(O)CNCCCCCCNCC(O)c2ccc(O)c(O)c2)cc1O` (stereo not drawn), the Potency result in experiment [10], in [1], in experiment [2], in experiment [7], in experiment [9] and in experiment [8] was “inactive” in each case. Further, the Potency entry in experiment [3] and in experiment [5] was “inactive” throughout.

As to `[Cl][In]([Cl])[Cl]`, the Potency entry in experiment [2], in experiment [7], in experiment [8], in experiment [3], in [4] and in [5] was “inactive” each time. The Potency in experiment [9] is 8.63 µM (active).

On to `CN1CCN(C2Cc3ccccc3Sc3ccc(Cl)cc32)CC1` (stereo not drawn), for which the Potency in [10] was 21.1 µM (active); in experiment [8], 21.7 µM (active); in experiment [4], 9.44 µM (active).

Turning to `CN(C)CCCN1c2ccccc2CCc2ccccc21`, the Potency entry in [1], in [2], in experiment [8], in experiment [3] and in experiment [4] was “inactive” throughout.
